The results in this text go back to PubChem BioAssay (EPA / NIEHS).

In experiment [1] the target is human Janus Kinase 2 (Jak2), JAK2 (gene 3717) (UniProt O60674). As to the kind of experiment: NVS_ENZ_hJak2: NovaScreen (NVS) Enzymatic Assay for human Janus Kinase 2 (Jak2) (AID 2283169). Summed up: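 Single-point duplicate screen at 25 uM, with hits run in concentration series to a 50 uM top dose. Substrate-product separation by mobility shift with fluorescence detection, 1 h post-dosing; DMSO baseline.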

The target of experiment [2] is Glycogen synthase kinase-3 beta (Homo sapiens) (UniProt P49841). Description: NVS_ENZ_hGSK3b: NovaScreen (NVS) Enzymatic Assay for human Glycogen Synthase Kinase-3 beta (GSK3b) (AID 2283165). Put shortly:
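Recombinant enzyme with specific fluorescent substrate, 1 h, product separated by electrophoretic mobility shift. Primary duplicate screen at 25 uM; actives (e.g. 30% inhibition) followed in singleton concentration-response to 50 uM. Signal loss fitted versus DMSO.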

Experiment [3] addresses Collagenase 3 (Homo sapiens) (UniProt P45452). Description: NVS_ENZ_hMMP13: NovaScreen (NVS) Enzymatic Assay for human Matrix Metalloproteinase-13 (MMP13) (AID 2283182). Summed up: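 Recombinant MMP13 cleaving fluorescent substrate, cell-free, measured 1 h after dosing. Primary duplicate screen at 25 uM; actives tested in concentration-response up to 50 uM; loss of signal relative to DMSO.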

The target of experiment [4] is human Matrix Metalloproteinase-2 (MMP2), MMP2 (gene 4313) (UniProt P08253). As to the kind of experiment: NVS_ENZ_hMMP2: NovaScreen (NVS) Enzymatic Assay for human Matrix Metalloproteinase-2 (MMP2) (AID 2283184). Summed up: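 Compounds first screened in duplicate at a single 25 uM, with actives followed up in concentration series. Recombinant human MMP2 cleaves a fluorogenic substrate; fluorescence taken at 1 h, inhibition fitted relative to DMSO.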

Experiment [5] has as its target human Matrix Metalloproteinase-3 (MMP3), MMP3 (gene 4314) (UniProt P08254). As to the kind of experiment: NVS_ENZ_hMMP3: NovaScreen (NVS) Enzymatic Assay for human Matrix Metalloproteinase-3 (MMP3) (AID 2283185). Put shortly: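 Fluorescent substrate turnover by recombinant MMP3 read after 1 h, signal loss scored against DMSO. Compounds first run in duplicate at 25 uM single dose, then actives confirmed by concentration series.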

Experiment [6] has as its target human Matrix Metalloproteinase-9 (MMP9), MMP9 (gene 4318) (UniProt P14780). As to the kind of experiment: NVS_ENZ_hMMP9: NovaScreen (NVS) Enzymatic Assay for human Matrix Metalloproteinase-9 (MMP9) (AID 2283190).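 Also: cell-free recombinant MMP9 protease activity read by fluorescent substrate signal; active means inhibition seen as loss of fluorescence signal versus DMSO.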 Summed up:
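Cell-free fluorescence-intensity enzyme activity assay using extracted protein, read 1 h after dosing. Loss of signal versus DMSO baseline indicates inhibition; primary screen in duplicate at 25 uM, actives followed up in concentration series.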

The target of experiment [7] is human Phosphodiesterase 4A1 (PDE4A1), PDE4A (gene 5141) (UniProt P27815). As to the kind of experiment: NVS_ENZ_hPDE4A1: NovaScreen (NVS) Enzymatic Assay for human Phosphodiesterase 4A1 (PDE4A1) (AID 2283191). Summed up: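 Fluorescent substrate turnover by recombinant PDE4A1 read after 1 h by mobility-shift separation. Primary duplicate screen at 25 uM; hits retested in concentration series with a 50 uM maximum, relative to DMSO.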

For experiment [8], the target named is human Phosphodiesterase 5 (PDE5), PDE5A (gene 8654) (UniProt O76074). Description: NVS_ENZ_hPDE5: NovaScreen (NVS) Enzymatic Assay for human Phosphodiesterase 5 (PDE5) (AID 2283194). Put shortly: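 Screening began in duplicate at 25 uM, with actives taken into concentration-response. Enzyme activity of recombinant PDE5 toward its substrate was measured at 1 h by fluorescence mobility-shift detection, relative to DMSO controls.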

Experiment [9] concerns the target human Phosphodiesterase 10 (PDE10), PDE10A (gene 10846) (UniProt Q9Y233). Description: NVS_ENZ_hPDE10: NovaScreen (NVS) Enzymatic Assay for human Phosphodiesterase 10 (PDE10) (AID 2283195). Put shortly:
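Biochemical single-readout PDE10A assay, cell-free, extracted protein. Compounds first screened at 25 uM in duplicate, hits then titrated to 50 uM max. Activity measured after 1 h; loss-of-signal fitted against DMSO negative control.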

Experiment [10] deals with human c-Jun N-terminal Kinases (JNK2), MAPK9 (gene 5601) (UniProt P45984). Description: NVS_ENZ_hJNK2: NovaScreen (NVS) Enzymatic Assay for human c-Jun N-terminal Kinases (JNK2) (AID 2283171). Put shortly:
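Chemicals first tested in duplicate at 25 uM, then in singleton concentration series up to 50 uM, against extracted JNK2 enzyme. Activity loss read by fluorescence with mobility-shift separation 1 h post-dose; DMSO baseline.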

In experiment [11] the target is Mitogen-activated protein kinase 3 (Homo sapiens) (UniProt P27361). Description: NVS_ENZ_hMAPK3: NovaScreen (NVS) Enzymatic Assay for human Mitogen-Activated Protein Kinase 3 (MAPK 3) (AID 2283177). Summed up: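 Chemicals were first tested in duplicate at 25 uM, with hits re-run as concentration series (max 50 uM). Recombinant enzyme activity, measured 1 h post-dose in a cell-free format, was read by fluorescence/mobility shift relative to DMSO.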

Experiment [12] deals with cAMP-dependent protein kinase catalytic subunit alpha (Homo sapiens) (UniProt P17612). Description: NVS_ENZ_hPKA: NovaScreen (NVS) Enzymatic Assay for human Protein Kinase A (PKA) (AID 2283192). Put shortly:
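Cell-free kinase activity read by fluorescence after mobility-shift separation of substrate and product, 1 h post-dosing. Single-concentration duplicate screen (25 uM) preceded singleton concentration series (top 50 uM); loss of signal versus DMSO.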

Experiment [13] has as its target human LYN Proto-Oncogene, Src family Tyrosine Kinase (LynA), LYN (gene 4067) (UniProt P07948). Description: NVS_ENZ_hLynA: NovaScreen (NVS) Enzymatic Assay for human LYN Proto-Oncogene, Src family Tyrosine Kinase (LynA) (AID 2283173). Summed up: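 Recombinant kinase with fluorescent substrate; product separated from substrate by electrophoretic mobility shift and read 1 h after dosing. Duplicate screen at 25 uM, then concentration-response up to 50 uM; activity scored as signal loss against DMSO.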

Experiment [14] concerns the target human Mitogen- and Stress-activated Protein Kinase-1 (Msk1), RPS6KA5 (gene 9252) (UniProt O75582). Description: NVS_ENZ_hMsk1: NovaScreen (NVS) Enzymatic Assay for human Mitogen- and Stress-activated Protein Kinase-1 (Msk1) (AID 2283187). Put shortly: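 Chemicals first run in duplicate at 25 uM, with actives followed up in singleton concentration series to 50 uM maximum. Enzyme activity came from substrate/product mobility-shift separation with fluorescence detection after 1 h incubation of the recombinant protein.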

Experiment [15] concerns the target Histone deacetylase 3 (Homo sapiens) (UniProt O15379). Description: NVS_ENZ_hHDAC3: NovaScreen (NVS) Enzymatic Assay for human Histone Deacetylase 3 (HDAC3) (AID 2283163). Summed up:
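Cell-free enzyme format: loss of fluorescent product after mobility-shift separation, 1 h incubation, recombinant human HDAC3. Single 25 uM duplicate screen first, then concentration series to a 50 uM top for hits; DMSO as baseline.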

Experiment [16] deals with human MAP Kinase-Activated Protein Kinase 2 (MAPKAPK2), MAPKAPK2 (gene 9261) (UniProt P49137). As to the kind of experiment: NVS_ENZ_hMAPKAPK2: NovaScreen (NVS) Enzymatic Assay for human MAP Kinase-Activated Protein Kinase 2 (MAPKAPK2) (AID 2283178). Put shortly: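 Chemicals screened in duplicate at 25 uM, then to 50 uM top concentration in concentration-response, against recombinant human MAPKAPK2; substrate conversion read 1 hr post-dosing by fluorescence after electrophoretic mobility-shift separation, loss-of-signal relative to DMSO.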

For experiment [17], the target named is human Protein Phosphatase, Mg2+/Mn2+ Dependent 1A (PPM1A), PPM1A (gene 5494) (UniProt P35813). As to the kind of experiment: NVS_ENZ_hPPM1A: NovaScreen (NVS) Enzymatic Assay for human Protein Phosphatase, Mg2+/Mn2+ Dependent 1A (PPM1A) (AID 2283198). Put shortly: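 Primary screen in duplicate at 25 uM, with actives then titrated to a maximum of 50 uM. Recombinant PPM1A dephosphorylation of fluorescent substrate measured at 1 h, with substrate and product separated by mobility shift; inhibition fitted against DMSO.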

Experiment [18] deals with Serine/threonine-protein phosphatase PP1-alpha catalytic subunit (Homo sapiens) (UniProt P62136). Description: NVS_ENZ_hPPP1CA: NovaScreen (NVS) Enzymatic Assay for human Protein Phosphatase 1 Aatalytic subunit Alpha (PPP1CA) (AID 2283200). Put shortly:
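Chemicals were first screened in duplicate at 25 uM, and those passing threshold (e.g. 30% inhibition) were run as concentration series to 50 uM. Cell-free recombinant protein, 1.33 h read, fluorescent substrate/product mobility-shift detection, normalised to DMSO.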

Each structure is given as a SMILES string. Records with an inconclusive call do not appear. The source made the active and inactive calls. The calls were made as follows: active = hit-call score of the fitted dose curve at least 0.9, where 1 is the maximum; inconclusive = response in the unintended direction; inactive = score below 0.9.

Glycogen synthase kinase-3 beta (Homo sapiens), sequence (P49841 whole entry, looked up): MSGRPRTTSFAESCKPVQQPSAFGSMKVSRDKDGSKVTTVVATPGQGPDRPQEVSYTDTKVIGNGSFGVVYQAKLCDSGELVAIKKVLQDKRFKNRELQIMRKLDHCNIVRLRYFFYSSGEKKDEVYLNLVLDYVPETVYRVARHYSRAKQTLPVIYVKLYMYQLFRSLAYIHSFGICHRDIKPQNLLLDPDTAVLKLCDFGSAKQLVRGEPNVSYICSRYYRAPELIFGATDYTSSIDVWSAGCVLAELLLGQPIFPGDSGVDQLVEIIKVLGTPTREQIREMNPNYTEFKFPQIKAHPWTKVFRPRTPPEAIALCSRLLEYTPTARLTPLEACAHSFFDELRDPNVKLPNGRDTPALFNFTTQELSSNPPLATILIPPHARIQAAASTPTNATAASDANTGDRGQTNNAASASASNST
Mitogen-activated protein kinase 3 (Homo sapiens), sequence (P27361 whole entry, looked up): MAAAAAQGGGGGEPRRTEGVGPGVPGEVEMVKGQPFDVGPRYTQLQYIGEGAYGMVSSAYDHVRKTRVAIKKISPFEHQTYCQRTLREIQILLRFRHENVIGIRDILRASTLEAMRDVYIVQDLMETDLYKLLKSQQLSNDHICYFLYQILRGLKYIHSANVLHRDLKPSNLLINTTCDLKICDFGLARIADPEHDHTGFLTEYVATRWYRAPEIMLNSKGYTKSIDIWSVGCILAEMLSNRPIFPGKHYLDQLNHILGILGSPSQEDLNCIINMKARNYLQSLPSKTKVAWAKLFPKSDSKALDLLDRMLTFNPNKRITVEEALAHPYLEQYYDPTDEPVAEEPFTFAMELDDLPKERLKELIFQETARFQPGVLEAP
human Janus Kinase 2 (Jak2), JAK2 (gene 3717), sequence (O60674 whole entry, looked up): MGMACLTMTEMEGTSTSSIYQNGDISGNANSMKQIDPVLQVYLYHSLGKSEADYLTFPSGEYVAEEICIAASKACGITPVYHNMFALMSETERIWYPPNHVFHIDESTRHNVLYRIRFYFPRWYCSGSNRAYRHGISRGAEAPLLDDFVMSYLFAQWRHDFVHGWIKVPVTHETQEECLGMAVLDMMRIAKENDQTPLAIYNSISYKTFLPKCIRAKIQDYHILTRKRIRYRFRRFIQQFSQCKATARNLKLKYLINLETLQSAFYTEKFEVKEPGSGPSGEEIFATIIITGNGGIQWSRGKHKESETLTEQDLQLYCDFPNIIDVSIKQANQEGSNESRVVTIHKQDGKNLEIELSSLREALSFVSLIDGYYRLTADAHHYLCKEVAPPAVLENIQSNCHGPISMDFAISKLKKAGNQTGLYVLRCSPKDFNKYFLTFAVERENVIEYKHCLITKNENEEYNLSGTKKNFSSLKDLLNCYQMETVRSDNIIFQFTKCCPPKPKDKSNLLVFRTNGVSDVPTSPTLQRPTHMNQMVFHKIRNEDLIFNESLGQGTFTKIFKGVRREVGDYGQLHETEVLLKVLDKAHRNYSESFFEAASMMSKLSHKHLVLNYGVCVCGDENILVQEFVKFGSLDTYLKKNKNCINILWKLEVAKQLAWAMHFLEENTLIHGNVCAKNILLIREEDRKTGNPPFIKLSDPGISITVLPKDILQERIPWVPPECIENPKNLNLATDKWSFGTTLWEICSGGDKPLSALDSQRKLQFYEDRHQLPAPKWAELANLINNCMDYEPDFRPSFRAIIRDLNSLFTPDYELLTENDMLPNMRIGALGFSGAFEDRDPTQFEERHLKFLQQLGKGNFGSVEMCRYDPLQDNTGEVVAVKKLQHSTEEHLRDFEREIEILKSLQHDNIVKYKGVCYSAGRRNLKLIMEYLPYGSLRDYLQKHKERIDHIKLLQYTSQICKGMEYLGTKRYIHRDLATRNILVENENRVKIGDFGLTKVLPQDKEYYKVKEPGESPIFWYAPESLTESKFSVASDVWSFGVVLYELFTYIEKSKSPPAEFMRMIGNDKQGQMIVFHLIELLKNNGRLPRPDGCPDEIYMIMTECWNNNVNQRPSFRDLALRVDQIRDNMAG
human c-Jun N-terminal Kinases (JNK2), MAPK9 (gene 5601), sequence (P45984 whole entry, looked up): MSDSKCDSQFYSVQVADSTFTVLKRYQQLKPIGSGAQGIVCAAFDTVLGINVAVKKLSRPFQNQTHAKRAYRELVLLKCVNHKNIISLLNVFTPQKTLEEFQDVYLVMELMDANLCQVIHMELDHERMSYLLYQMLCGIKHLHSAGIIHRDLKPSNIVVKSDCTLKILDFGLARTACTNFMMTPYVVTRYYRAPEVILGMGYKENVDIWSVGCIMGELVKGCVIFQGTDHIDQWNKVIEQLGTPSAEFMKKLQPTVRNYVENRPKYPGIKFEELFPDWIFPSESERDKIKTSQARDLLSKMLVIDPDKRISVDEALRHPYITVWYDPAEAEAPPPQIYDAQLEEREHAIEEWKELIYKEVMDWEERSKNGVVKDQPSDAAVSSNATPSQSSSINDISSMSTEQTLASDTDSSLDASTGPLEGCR
human Mitogen- and Stress-activated Protein Kinase-1 (Msk1), RPS6KA5 (gene 9252), sequence (O75582 whole entry, looked up): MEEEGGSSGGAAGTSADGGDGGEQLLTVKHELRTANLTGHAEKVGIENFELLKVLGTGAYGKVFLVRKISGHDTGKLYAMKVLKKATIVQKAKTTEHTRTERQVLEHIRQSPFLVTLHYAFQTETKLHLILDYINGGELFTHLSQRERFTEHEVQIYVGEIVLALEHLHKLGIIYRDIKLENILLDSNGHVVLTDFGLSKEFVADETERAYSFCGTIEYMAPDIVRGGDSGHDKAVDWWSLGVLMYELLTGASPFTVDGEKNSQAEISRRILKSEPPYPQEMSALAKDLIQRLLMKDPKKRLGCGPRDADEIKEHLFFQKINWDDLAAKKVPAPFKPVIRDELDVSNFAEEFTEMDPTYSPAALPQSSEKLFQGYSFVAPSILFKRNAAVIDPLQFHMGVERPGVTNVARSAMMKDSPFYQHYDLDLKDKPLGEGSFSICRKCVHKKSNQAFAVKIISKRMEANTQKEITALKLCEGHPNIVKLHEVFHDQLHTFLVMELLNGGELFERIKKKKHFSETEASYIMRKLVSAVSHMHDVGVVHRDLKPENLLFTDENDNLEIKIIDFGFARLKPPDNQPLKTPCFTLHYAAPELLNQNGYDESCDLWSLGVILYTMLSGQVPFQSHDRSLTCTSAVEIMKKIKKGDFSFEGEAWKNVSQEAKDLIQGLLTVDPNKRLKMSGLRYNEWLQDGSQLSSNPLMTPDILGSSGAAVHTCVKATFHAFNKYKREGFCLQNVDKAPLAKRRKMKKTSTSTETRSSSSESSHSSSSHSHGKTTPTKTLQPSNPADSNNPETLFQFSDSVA
human Matrix Metalloproteinase-3 (MMP3), MMP3 (gene 4314), sequence (P08254 whole entry, looked up): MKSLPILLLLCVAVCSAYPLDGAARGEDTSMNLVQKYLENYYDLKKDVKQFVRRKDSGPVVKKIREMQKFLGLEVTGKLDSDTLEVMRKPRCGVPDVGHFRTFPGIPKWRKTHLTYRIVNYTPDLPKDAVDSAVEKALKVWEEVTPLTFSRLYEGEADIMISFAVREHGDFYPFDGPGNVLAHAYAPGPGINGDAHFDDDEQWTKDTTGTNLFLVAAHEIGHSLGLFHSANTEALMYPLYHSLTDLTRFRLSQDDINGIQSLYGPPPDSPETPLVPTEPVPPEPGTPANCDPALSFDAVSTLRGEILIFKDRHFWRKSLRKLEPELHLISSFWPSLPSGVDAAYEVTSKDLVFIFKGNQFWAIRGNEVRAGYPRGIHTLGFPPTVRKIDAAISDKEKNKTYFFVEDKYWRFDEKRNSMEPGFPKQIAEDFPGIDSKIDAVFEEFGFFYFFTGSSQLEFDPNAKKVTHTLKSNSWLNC
human Phosphodiesterase 10 (PDE10), PDE10A (gene 10846), sequence (Q9Y233 whole entry, looked up): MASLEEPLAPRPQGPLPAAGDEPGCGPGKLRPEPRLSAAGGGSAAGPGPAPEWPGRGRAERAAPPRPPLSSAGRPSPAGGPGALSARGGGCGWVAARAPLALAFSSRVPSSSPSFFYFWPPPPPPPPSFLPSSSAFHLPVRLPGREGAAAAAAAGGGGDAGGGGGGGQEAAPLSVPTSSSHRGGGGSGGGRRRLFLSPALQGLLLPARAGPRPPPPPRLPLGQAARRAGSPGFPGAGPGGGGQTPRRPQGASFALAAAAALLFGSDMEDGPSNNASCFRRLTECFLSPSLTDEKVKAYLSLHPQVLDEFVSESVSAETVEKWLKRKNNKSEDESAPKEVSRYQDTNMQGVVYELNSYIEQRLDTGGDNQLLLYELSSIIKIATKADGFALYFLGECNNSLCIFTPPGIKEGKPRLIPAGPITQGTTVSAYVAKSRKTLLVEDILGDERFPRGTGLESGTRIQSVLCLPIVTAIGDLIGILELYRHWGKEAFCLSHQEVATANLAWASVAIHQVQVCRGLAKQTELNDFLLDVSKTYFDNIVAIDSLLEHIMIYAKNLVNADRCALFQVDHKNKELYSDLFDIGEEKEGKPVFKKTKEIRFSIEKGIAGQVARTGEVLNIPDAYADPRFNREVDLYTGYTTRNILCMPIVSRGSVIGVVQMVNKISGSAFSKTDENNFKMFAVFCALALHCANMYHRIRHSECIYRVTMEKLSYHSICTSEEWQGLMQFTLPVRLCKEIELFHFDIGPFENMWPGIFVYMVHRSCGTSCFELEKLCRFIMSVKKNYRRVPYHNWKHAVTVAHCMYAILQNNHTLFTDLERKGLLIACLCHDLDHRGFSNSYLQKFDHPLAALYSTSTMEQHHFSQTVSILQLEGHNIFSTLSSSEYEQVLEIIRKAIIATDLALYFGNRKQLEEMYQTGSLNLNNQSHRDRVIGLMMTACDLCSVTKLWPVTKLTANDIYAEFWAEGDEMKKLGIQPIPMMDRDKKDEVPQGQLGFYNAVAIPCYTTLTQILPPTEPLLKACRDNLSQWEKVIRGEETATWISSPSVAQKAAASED
Serine/threonine-protein phosphatase PP1-alpha catalytic subunit (Homo sapiens), sequence (P62136 whole entry, looked up): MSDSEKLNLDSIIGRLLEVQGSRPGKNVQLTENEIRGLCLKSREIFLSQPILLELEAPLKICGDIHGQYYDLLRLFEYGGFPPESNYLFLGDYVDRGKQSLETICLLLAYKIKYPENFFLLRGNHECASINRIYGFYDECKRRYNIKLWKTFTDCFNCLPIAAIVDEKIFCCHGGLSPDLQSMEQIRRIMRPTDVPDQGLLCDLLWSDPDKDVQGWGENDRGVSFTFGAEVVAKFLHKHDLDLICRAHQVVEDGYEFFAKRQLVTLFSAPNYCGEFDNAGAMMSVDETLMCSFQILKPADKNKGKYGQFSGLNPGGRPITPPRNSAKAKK

Take `C=C(C)C(=O)OCCC(F)(F)C(F)(F)C(F)(F)C(F)(F)C(F)(F)C(F)(F)F`: the compound was called inactive in experiment [1].

Regarding `Cc1oc(-c2ccccc2)nc1CCOc1ccc(C[C@H](Nc2ccccc2C(=O)c2ccccc2)C(=O)O)cc1`, the compound was classed as inactive in [2] and in [5]. Also, the AC50 is 7.33 µM (active) in experiment [3], 16.1 µM (active) in experiment [4] and 11.9 µM (active) in experiment [6].

As for `CCCCCCCCC(=O)O`, in experiment [2], the compound was called inactive.

As for `Cc1cc(CCN2CCN(c3nsc4ccccc34)CC2)cc2c1NC(=O)CC2(C)C`, the result in experiment [2], in [1] and in experiment [7] was inactive. The concentration at half-maximal activity (AC50) is 25.6 µM (active) in experiment [8] and 25 µM (active) in [9].

As to `O=C(O)Cc1cc(I)c(Oc2cc(I)c(O)c(I)c2)c(I)c1`, the compound was called inactive in experiment [2], in [1], in experiment [10], in experiment [11] and in [12]. The concentration at half-maximal activity (AC50) in [7] was 0.0269 µM (active); in [8] it was 9.05 µM (active); in experiment [9] it was 8.91 µM (active).

As for `CCCCCCCC(=O)O`, the result in experiment [1], in [13], in experiment [11], in experiment [14], in experiment [12] and in experiment [8] was inactive.

With `CCOC(=O)CC(O)(CC(=O)OCC)C(=O)OCC`, the outcome in experiment [2] was inactive.

As for `Nc1cccc2c(N)cccc12`, in experiment [15], the result was inactive.

Turning to `CCCCCCCCCCCCc1ccccc1S(=O)(=O)O`, the AC50 in [2] is 14.2 µM (active); in experiment [1], 18.5 µM (active); in experiment [10] it was 29.6 µM (active); in experiment [11], 18 µM (active); in experiment [16], 26.5 µM (active); in [3] it was 31.8 µM (active). Further, the AC50 in experiment [5] is 18.2 µM (active); in experiment [14], 16.8 µM (active); in [17], 30.2 µM (active).

Take `N#C[C@@H]1CC(F)(F)CN1C(=O)CNC1CC2CCC(C1)N2c1ncccn1` (stereo not given in full): the result in [2], in [10], in experiment [11] and in experiment [18] was inactive.

Take `Oc1cc2ccccc2c2ccccc12`: the AC50 in experiment [1] is 25 µM (active).

For `CN1CCN(c2ccccc2/C=C2\SCCN(c3ccc(Cl)c(Cl)c3)C2=O)CC1`, the compound was classed as inactive in experiment [1] and in experiment [4].

Consider `CC(C)(C)c1cc(C(C)(C)C)c(O)c(C(C)(C)C)c1`, for which the compound was called inactive in [2].

In the case of `CCCCCCCCOC(=O)CCCCCCCCC(=O)OCCCCCCCC`, the outcome in experiment [2] and in experiment [1] was inactive.

With `Oc1cccc(O)c1`, the compound was called inactive in [2].

With `ClC1=C(Cl)C(Cl)(Cl)C(Cl)=C1Cl`, the compound was called inactive in experiment [2].

For the compound `CC(C)(C)c1ccc(O)c(C(C)(C)C)c1`, in experiment [2], the outcome was inactive.
